The test system of test [1] is Plasmodium falciparum Sir2 (PF13_0152, Sir2A). Briefly: Plasmodium falciparum Sir2A binding compounds – biochemical, small-molecule microarray, 635 nm fluorescence, primary screen (AID 1098).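 Also: score merges spot fluorescence intensity with its signal-to-noise ratio.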 The following applies: fluorescence 635 nm, higher = more signal.
The nature of test [2]: probe aDKK1 binding to arrayed compounds – biochemical, biotinylated probe, 635/667 nm fluorescence, primary screen (AID 1099).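 Also: score merges 667nm spot fluorescence with signal to noise across triplicate slides.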 The note with it: small-molecule microarray, higher = more signal.
Test [3] is described as follows: probe aCHRDL2 binding to arrayed compounds – biochemical, biotinylated probe, 635/667 nm fluorescence, primary screen (AID 1100). The note with it: small-molecule microarray, higher = more signal.
A short description of test [4]: change in splice reporter luminescence, either direction, cell-based, HEK293, spliceosome inhibition project, primary screen (AID 1101).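 Also: HEK293 cells carrying a splicing-competent luciferase reporter gene; test concentration not given here.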 The following applies: HEK293 splicing luciferase reporter, 24 h, higher = more signal, called active from +8 up or from −8 down. A general note: A reporter such as luciferase makes a cellular process visible.
Test [5] has as its target Fibroblast growth factor 10 (Homo sapiens) (UniProt O15520). Briefly: compounds binding fibroblast growth factor 10 – biochemical, small-molecule microarray, 635 nm fluorescence, primary screen (AID 1102). The following applies: FGF10 binding, fluorescence 635 nm, higher = more signal.
Test [6] relates to glycogen synthase kinase-3 (GSK3A per assay name; protocol says GSK3B). Put plainly: compounds binding glycogen synthase kinase-3 – biochemical, small-molecule microarray, 635 nm fluorescence, GSK3A, primary screen (AID 1103). Also: the record names both GSK3A and GSK3B. The note with it: fluorescence 635 nm, higher = more signal.
The target in test [7] is Epidermal growth factor receptor (Homo sapiens) (UniProt P00533). Briefly: compounds binding epidermal growth factor receptor – biochemical, small-molecule microarray, 635 nm fluorescence, primary screen (AID 1104).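 Also: score merges 667 nm emission intensity with spot signal to noise over triplicate slides.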 The note with it: EGFR binding, higher = more signal.
In test [8] the target is Follistatin-related protein 3 (Homo sapiens) (UniProt O95633). Briefly: compounds binding follistatin-related protein 3 – biochemical, small-molecule microarray, 635 nm fluorescence, primary screen (AID 1105).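 Also: score merges emission near 667 nm and signal to noise per printed spot across three slides.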 The following applies: FSTL3 binding, higher = more signal.
Test [9] has as its target Dickkopf-related protein 1 (Homo sapiens) (UniProt O94907). Put plainly: small molecules binding DKK1 protein – biochemical, small-molecule microarray, 635 nm fluorescence scan, primary screen (AID 1106).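 Also: score merges emission near 667 nm with signal to noise over three replicate slides.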 The following applies: higher = more signal.
Test [10] deals with Inhibin beta A chain (activin A). Briefly: small molecules binding activin A – biochemical, small-molecule microarray, 635 nm fluorescence scan, primary screen (AID 1107).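 Also: mouse activin A protein probed at 4.33 µg/mL on printed slides; score merges bound-protein fluorescence near 667 nm with spot signal-to-noise.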 The following applies: INHBA, higher = more signal.
The subject of test [11] is Human papillomavirus type 1a protein E7 (residues 44-93). Briefly: small molecules binding HPV E7 44-93 – biochemical, small-molecule microarray, residues 44-93, 635 nm fluorescence, primary screen (AID 1108).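 Also: E7 fragment applied at 1 µg/mL in TBST for 1 h at 4 C; score combines spot fluorescence with its signal to noise ratio.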 The following applies: fluorescence 635 nm, higher = more signal.
Test [12] can be described thus: hepatitis C replication reporter changes, two-sided – Huh7 cells, luciferase reporter, HCV replication inhibitor project, primary screen (AID 1109).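 Also: huh7 hepatoma cells harbouring a luciferase neomycin HCV replicon reporter; luciferase luminescence as measure of HCV replicon replication; test concentration not given here.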 The note with it: Huh7 HCV replicon luciferase reporter, 48 h; higher = more signal.
Test [13] concerns the target Left-right determination factor 2 (Homo sapiens) (UniProt O00292). Put plainly: small molecules binding LEFTY2 protein – biochemical, small-molecule microarray, 635 nm fluorescence scan, primary screen (AID 1110). The note with it: higher = more signal.
In test [14] the target is Calmodulin-1 (Homo sapiens) (UniProt P0DP23). Briefly: small molecules binding calmodulin-1 with EGTA – biochemical, small-molecule microarray, Cy5-labelled CALM1, profiling panel (AID 1111).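 Also: labelled calmodulin applied in Tris saline Tween buffer holding calcium plus EGTA and DTT.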 The following applies: Cy5-CALM1 binding fluorescence, higher = more signal.
Test [15] shares this target. Put plainly: small molecules binding Ca-loaded calmodulin-1 – biochemical, small-molecule microarray, Cy5-labelled CALM1, plus calcium, artefact control for SMM control-protein annotation, profiling panel (AID 1112).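 Also: score merges spot fluorescence with signal to noise from triplicate slides.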 The note with it: Cy5-CALM1 binding fluorescence, higher = more signal.
The nature of test [16]: probe aWnt5a binding to arrayed compounds – biochemical, biotinylated probe, 635/667 nm fluorescence, primary screen (AID 1113).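 Also: score merges 667 nm fluorescence intensity with signal-to-noise per printed feature.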 The note with it: small-molecule microarray, higher = more signal.
A short description of test [17]: probe aShh binding to arrayed compounds – biochemical, biotinylated probe, 635/667 nm fluorescence, primary screen (AID 1114).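 Also: probe is biotin-labelled aShh protein from a stem cell growth factor screen; measures binding of labelled protein to compounds printed on the slide; score merges feature fluorescence at 667 nm with signal-to-noise.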 The following applies: small-molecule microarray, higher = more signal.
A short description of test [18]: probe aNog binding to arrayed compounds – biochemical, biotinylated probe, 635/667 nm fluorescence, primary screen (AID 1115).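 Also: probe is biotinylated aNog protein used at 0.15 µg/mL for 1 h at 4 C; z-score combines 667 nm fluorescence of each spot with its signal to noise.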 The following applies: small-molecule microarray, higher = more signal.
Test [19] has as its target Torsin-1A-interacting protein 1 (Homo sapiens) (UniProt Q5JTV8). Briefly: compound microarray binding of lysate hLAP1 – cell lysate, small-molecule microarray, COS7 lysate, 635/667 nm fluorescence, primary screen (AID 1116). The following applies: 635 nm fluorescence, higher = more signal.
Test [20] concerns the target Alpha-bungarotoxin (Bungarus multicinctus) (UniProt P60615). Put plainly: compounds binding labelled alpha-BTX control protein – biochemical, small-molecule microarray, Alexa647 label, 635/667 nm fluorescence, artefact control for SMM control protein annotation, profiling panel (AID 1117). The following applies: alpha-BTX-A647 binding fluorescence, higher = more signal.

Calls of active or inactive are those of the source.

Sequence of Fibroblast growth factor 10 (Homo sapiens) (O15520 whole entry, looked up): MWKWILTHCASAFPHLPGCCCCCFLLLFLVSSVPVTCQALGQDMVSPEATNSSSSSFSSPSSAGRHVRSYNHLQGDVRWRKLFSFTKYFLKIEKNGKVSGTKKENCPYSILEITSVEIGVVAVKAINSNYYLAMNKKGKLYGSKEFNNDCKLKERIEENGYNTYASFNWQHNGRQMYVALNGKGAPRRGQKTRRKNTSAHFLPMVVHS
Sequence of Torsin-1A-interacting protein 1 (Homo sapiens) (Q5JTV8 whole entry, looked up): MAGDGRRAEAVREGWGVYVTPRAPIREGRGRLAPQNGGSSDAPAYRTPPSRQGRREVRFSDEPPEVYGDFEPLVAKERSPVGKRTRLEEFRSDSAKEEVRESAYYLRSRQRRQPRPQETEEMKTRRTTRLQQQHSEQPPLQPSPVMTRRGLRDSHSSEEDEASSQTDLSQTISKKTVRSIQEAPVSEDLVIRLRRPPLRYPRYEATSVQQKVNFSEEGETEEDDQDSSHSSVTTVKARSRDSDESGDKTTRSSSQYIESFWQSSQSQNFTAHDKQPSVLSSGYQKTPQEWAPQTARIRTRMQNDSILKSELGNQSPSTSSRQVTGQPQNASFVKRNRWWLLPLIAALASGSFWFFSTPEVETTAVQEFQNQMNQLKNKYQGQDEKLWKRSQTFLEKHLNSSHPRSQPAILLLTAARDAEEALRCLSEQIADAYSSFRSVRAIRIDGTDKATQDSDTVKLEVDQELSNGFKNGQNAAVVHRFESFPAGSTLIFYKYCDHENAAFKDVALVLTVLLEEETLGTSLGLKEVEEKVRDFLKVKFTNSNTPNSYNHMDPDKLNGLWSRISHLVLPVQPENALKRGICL
Sequence of Follistatin-related protein 3 (Homo sapiens) (O95633 whole entry, looked up): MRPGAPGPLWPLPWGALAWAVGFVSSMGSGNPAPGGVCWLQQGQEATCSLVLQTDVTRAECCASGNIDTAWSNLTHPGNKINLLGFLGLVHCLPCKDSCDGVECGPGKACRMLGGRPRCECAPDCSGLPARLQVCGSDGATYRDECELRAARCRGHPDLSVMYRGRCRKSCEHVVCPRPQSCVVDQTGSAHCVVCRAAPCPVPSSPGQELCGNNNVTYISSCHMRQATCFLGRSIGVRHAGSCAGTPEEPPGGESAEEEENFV
Sequence of Epidermal growth factor receptor (Homo sapiens) (P00533 whole entry, looked up): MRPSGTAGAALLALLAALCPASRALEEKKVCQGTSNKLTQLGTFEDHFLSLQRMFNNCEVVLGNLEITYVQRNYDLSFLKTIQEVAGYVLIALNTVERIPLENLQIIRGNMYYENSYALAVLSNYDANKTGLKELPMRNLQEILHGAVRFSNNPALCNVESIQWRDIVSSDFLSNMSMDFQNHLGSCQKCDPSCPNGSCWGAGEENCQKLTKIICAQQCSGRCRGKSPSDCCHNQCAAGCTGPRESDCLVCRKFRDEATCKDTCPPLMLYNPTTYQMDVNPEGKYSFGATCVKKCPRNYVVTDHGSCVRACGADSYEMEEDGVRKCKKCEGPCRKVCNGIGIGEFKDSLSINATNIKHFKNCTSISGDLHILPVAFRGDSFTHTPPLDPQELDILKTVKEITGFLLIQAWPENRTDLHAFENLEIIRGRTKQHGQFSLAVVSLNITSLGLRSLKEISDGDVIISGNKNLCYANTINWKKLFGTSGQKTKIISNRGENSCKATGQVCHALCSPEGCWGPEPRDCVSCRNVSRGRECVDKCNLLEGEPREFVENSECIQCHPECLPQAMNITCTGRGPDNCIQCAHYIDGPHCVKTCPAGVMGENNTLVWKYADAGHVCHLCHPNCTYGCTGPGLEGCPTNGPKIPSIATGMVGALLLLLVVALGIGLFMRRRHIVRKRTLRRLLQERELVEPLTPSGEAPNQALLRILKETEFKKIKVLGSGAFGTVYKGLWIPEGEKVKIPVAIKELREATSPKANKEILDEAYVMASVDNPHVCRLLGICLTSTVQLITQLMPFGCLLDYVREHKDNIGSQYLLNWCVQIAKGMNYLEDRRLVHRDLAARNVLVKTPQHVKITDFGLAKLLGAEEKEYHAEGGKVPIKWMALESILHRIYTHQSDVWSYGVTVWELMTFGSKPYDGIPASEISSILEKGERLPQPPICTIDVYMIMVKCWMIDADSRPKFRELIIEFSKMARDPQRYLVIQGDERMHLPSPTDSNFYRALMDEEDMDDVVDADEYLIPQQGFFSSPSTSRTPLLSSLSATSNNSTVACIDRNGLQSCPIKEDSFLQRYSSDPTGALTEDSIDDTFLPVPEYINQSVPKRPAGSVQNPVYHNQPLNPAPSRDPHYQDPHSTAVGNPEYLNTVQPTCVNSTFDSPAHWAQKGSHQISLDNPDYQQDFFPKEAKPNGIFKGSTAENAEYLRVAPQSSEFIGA
Sequence of Alpha-bungarotoxin (Bungarus multicinctus) (P60615 whole entry, looked up): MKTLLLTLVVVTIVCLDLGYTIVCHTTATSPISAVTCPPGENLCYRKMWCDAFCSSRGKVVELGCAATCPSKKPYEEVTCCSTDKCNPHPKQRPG
Sequence of Dickkopf-related protein 1 (Homo sapiens) (O94907 whole entry, looked up): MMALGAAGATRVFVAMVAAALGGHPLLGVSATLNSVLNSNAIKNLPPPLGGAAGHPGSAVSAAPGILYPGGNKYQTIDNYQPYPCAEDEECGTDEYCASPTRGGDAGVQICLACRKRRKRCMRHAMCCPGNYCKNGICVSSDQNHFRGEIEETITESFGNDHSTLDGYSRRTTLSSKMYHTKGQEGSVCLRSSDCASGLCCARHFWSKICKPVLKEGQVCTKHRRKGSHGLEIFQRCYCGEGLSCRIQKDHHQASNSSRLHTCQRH
Sequence of Left-right determination factor 2 (Homo sapiens) (O00292 whole entry, looked up): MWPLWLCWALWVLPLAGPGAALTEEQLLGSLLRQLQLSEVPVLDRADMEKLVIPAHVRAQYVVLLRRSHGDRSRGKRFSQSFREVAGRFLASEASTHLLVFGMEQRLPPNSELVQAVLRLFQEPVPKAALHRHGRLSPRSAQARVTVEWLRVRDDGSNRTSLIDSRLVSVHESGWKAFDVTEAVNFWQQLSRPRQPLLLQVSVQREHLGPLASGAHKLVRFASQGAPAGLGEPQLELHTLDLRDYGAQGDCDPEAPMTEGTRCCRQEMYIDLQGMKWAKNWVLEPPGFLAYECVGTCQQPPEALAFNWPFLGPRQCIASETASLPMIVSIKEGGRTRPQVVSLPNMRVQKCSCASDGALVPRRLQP

Turning to `CC(=O)C1=CCC(c2ccccc2)N(S(=O)(=O)c2ccc(C)cc2)C1` (stereo not given), the composite z-score was determined as 1.4 in test [1]; 0.196 in test [2]; 0.469 in test [3]; 0.586 in [5]; 0.258 in test [6]; 0.255 in [7]. Further, the composite z-score in test [8] was 1.01; in [9], 0.0538; in [10] it was 1.12; in test [11], 1.41; in test [13], 0.034; in test [14] it was -0.105. Besides, the composite z-score in test [15] was -0.163; in [16], -0.0758; in [17], 0.156; in [18], 0.471; in [19], 1.28; in test [20], 0.19. For the same molecule, the values for the z-score in test [4] and in test [12] were 0.0149 (inactive) and -0.975, respectively.
As to `C=CCC(OC(C)=O)[C@@H]1[C@@H](N(Cc2cc3ccccc3o2)C(=O)c2ccc(C)cc2)c2cc(OCCCO)ccc2N1C(=O)c1ccc2ccccc2c1` (stereo not given in full), the composite z-score in test [1] is -0.119; in test [2], -0.0022; in [3], 0.263; in [5], 0.299; in [6] it was -0.274; in test [7], 0.105. Besides, the composite z-score was 0.194 in [8]; 0.0379 in test [9]; 1.46 in test [10]; 0.0468 in test [11]; 0.161 in [13]; -0.0375 in test [14]. Also, the composite z-score in test [15] was 0.37; in test [16], -0.0644; in test [17], 0.313; in [18] it was -0.314; in test [19], 0.189; in test [20], -0.298. In addition, the results for the z-score in test [4] and in test [12] were -0.422 (inactive) and -0.274, respectively.
Turning to `COc1ccc(CCN2C(=O)[C@@]3(Cc4ccccc42)c2ccccc2C(=O)N(Cc2ccccc2Cl)[C@H]3c2ccc(CO)cc2)cc1`, the composite z-score is 1.14 in [1]; 0.546 in test [2]; 0.929 in test [3]; -0.202 in [5]; -1.01 in test [6]; -1.12 in test [7]. Besides, the composite z-score was -0.61 in [8]; -0.695 in test [9]; 0.38 in test [10]; -0.782 in [11]; -0.622 in test [13]; 0.102 in test [14]. The composite z-score is 0.45 in test [15]; -0.176 in test [16]; -0.138 in test [17]; -0.272 in test [18]; 0.0577 in [19]; 0.0121 in test [20]. For the same molecule, the figures for the z-score in test [4] and in test [12] were -0.0194 (inactive) and 0.0889, respectively.
With `Cc1ccc(S[C@]2(C(=O)NCc3ccccc3)CC(=O)N(Cc3ccccc3)[C@@H]2c2ccc(CO)cc2)cc1`, the composite z-score in [1] is 0.979; in test [2] it was 0.114; in test [3], 0.694; in test [5], -0.173; in test [6] it was -0.789; in [7], -1.22. Besides, the composite z-score in [8] is -1.01; in [9], -0.799; in test [10] it was -0.317; in test [11] it was 1.42; in test [13], -0.934; in test [14], -0.344. Besides, the composite z-score was -0.195 in [15]; -0.0395 in test [16]; -0.0977 in test [17]; -0.364 in test [18]; 1.2 in test [19]; -0.593 in test [20]. The z-score in test [4] is 0.643 (inactive); in test [12] it was -2.1.
Take `CC(C)c1ccc(NN2C(C(O)c3cccc(O)c3)C=CC3C(=O)N(c4ccccc4)C(=O)C32)cc1` (stereo not given): the composite z-score worked out at 0.996 in test [1]; 0.808 in test [2]; 0.835 in [3]; 1.39 in [5]; 1.27 in test [6]; 0.373 in test [7]. The composite z-score in [8] was 1.05; in test [9], -0.0143; in test [10], -0.251; in test [11] it was 1.43; in test [13], -0.136; in test [14], 1.93. In addition, the composite z-score in test [15] is 0.904; in test [16] it was -0.0583; in test [17], 0.0588; in test [18] it was 1.78; in [19] it was 1.5; in test [20], 1.31. The z-score was 0.689 (inactive) in [4] and 0.141 in test [12].
As to `[N-]=[N+]=Nc1ccccc1[C@H]1OC(c2ccc(OCCCO)cc2)=N[C@@]1(CCS(=O)(=O)c1ccccc1)C(=O)O`, the composite z-score in test [1] is 1.31; in test [2] it was 0.503; in test [3], 1.14; in [5], 0.104; in test [6], -0.359; in test [7], -0.18. Also, the composite z-score in [8] was -0.116; in test [9], -0.601; in [10], 1.25; in [11], 0.447; in [13] it was -0.512; in [14], 1.16. Further, the composite z-score in test [15] is 0.373; in test [16], -0.131; in test [17], 0.0278; in test [18], 1.01; in test [19], 2; in [20] it was 0.582. In addition, the values for the z-score in [4] and in [12] were -0.433 (inactive) and 0.86, respectively.

For the origin of these results see PubChem BioAssay.
